{"source": "paper PMC7819943", "about": "“Rice protein-binding microarrays: a tool to detect cis-acting elements near promoter regions in rice”", "note": "In all, about 39,000 sequences were measured (“fluorescence intensity (a.u.)”: median about 4,300, highest 2% from about 39,000 on). Many of the other results were omitted from the sample, so the highest values are more common in it than they were.", "data": [{"target": "T1, OsSMF1 (Oryza sativa, UniProt Q6ZLB0 1-436)", "T1 sequence": "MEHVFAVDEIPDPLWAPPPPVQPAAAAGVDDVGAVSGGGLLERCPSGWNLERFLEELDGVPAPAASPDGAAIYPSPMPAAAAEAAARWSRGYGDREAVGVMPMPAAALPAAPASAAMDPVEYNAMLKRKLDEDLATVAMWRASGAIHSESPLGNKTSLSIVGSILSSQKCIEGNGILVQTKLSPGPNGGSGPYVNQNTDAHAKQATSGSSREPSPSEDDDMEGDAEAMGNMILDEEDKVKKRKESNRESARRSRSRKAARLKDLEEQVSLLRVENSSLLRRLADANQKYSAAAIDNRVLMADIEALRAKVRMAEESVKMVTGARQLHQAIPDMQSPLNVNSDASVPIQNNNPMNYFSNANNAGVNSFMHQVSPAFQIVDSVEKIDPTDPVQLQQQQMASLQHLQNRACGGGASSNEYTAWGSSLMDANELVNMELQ", "experiment": "protein-binding microarray (RPBM); PBS, 2% BSA, 51.3 ng/ul salmon testes DNA, 50 uM zinc acetate, 200 nM TF, 25 C, 1 h; high values mean tight binding", "settings": "protein: recombinant; tags: N-terminal polyhistidine and DsRed monomer fusion (pET32a); chain copies: 2; label: CyDye5-dUTP incorporated in the synthesized complementary strand; 3' TTTTT single-stranded linker to array surface; dsDNA, one strand shown", "procedure,_shortened": "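Transcription factors were each fused at the N-terminus to a polyhistidine tag plus DsRed and expressed in E. coli BL21-CodonPlus before Ni–NTA purification. Binding to a double-stranded custom Agilent array was carried out with 200 nM protein at 25 °C for 1 h in PBS, 2% BSA, salmon testes DNA and 50 µM zinc acetate. The binding signal is per-feature fluorescence intensity, in arbitrary units, on an Axon 4000B scanner.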", "values": [{"sequence": "TCAGAGAGCTGACAGCGTGTTCAGGCCGTTCGATTTTGGTCGGAGTCACCTAGTGCAG", "binding signal": "5030 fluorescence intensity (a.u.)"}, {"sequence": "CCTCGTCCGCCTTGGTCTTCTTCCAGCCGAGGAGCAACCGCGGAGTCACCTAGTGCAG", "binding signal": "48200 fluorescence intensity (a.u.)"}, {"sequence": "TGTTGATGGCGTCATTATTTACATGGTATGGTGCATTTGGCGGAGTCACCTAGTGCAG", "binding signal": "14600 fluorescence intensity (a.u.)"}, {"sequence": "TTAATAGTATAGTAAGCAATTGTTGTATGAATTGGCTATTCGGAGTCACCTAGTGCAG", "binding signal": "27200 fluorescence intensity (a.u.)"}, {"sequence": "CGCAGTTGCTTCTGCAAAAGAGATTGATGACAAGGATCACCGGAGTCACCTAGTGCAG", "binding signal": "3530 fluorescence intensity (a.u.)"}, {"sequence": "CGCCGCCGGCCGCGCCGCCGCTGCCGCCGTCGCCCCGCGCCGGAGTCACCTAGTGCAG", "binding signal": "3450 fluorescence intensity (a.u.)"}, {"sequence": "TGGATTTTGCACCGATCGCACCACGTCTCCGTCTGTTTGCCGGAGTCACCTAGTGCAG", "binding signal": "4240 fluorescence intensity (a.u.)"}, {"sequence": "GAGTTGAGTTTAGACTTTCTAGAGTGGTATATGTATGTTTCGGAGTCACCTAGTGCAG", "binding signal": "40900 fluorescence intensity (a.u.)"}, {"sequence": "GATCGTCGCGTCGTCGGCGTTGGCATCGGCATCCATGTGCCGGAGTCACCTAGTGCAG", "binding signal": "3830 fluorescence intensity (a.u.)"}, {"sequence": "CATAGATTAATATGAAATATATAACTCCACAAATATGCAACGGAGTCACCTAGTGCAG", "binding signal": "3500 fluorescence intensity (a.u.)"}, {"sequence": "CAAATGTTCTTTTGACGTATATGACCACATATTTGCAGTACGGAGTCACCTAGTGCAG", "binding signal": "3520 fluorescence intensity (a.u.)"}, {"sequence": "CTAGAGGAAGTGGGGAAGCCGACGACCCCACGTCTCGCCACGGAGTCACCTAGTGCAG", "binding signal": "3940 fluorescence intensity (a.u.)"}, {"sequence": "TAAAATAGTTTTAAAACTTTAAGTTGAAAGTAAATACTTTCGGAGTCACCTAGTGCAG", "binding signal": "27900 fluorescence intensity (a.u.)"}, {"sequence": "GACTAACAAAATCGTTGAAACTTGCGAAGTTTCTTTTGATCGGAGTCACCTAGTGCAG", "binding signal": "64700 fluorescence intensity (a.u.)"}, {"sequence": "TACTTTCAACTCTAACTTGAAAACTTTCAACTTTGACTTGCGGAGTCACCTAGTGCAG", "binding signal": "3860 fluorescence intensity (a.u.)"}, {"sequence": "CCACCCACGGAGCCAGCTCACTACCACCGTTTGTCGCCTCCGGAGTCACCTAGTGCAG", "binding signal": "4360 fluorescence intensity (a.u.)"}, {"sequence": "GTACTACTCCCTCCGTTTCTCCCTCCGTTTCAAAATGTTTCGGAGTCACCTAGTGCAG", "binding signal": "3220 fluorescence intensity (a.u.)"}, {"sequence": "ACATGTGTTCACGCGTGTGTATCTTCTACTCCCTCCGTTTCGGAGTCACCTAGTGCAG", "binding signal": "43200 fluorescence intensity (a.u.)"}, {"sequence": "TTCTTCCTCCGTCAGTTCATCATCTCTCTGTGTGTGTTTTCGGAGTCACCTAGTGCAG", "binding signal": "3570 fluorescence intensity (a.u.)"}, {"sequence": "GAAGGCGGCGCGGAAGTCGGCGCCGGCGACCGGCGGCGTGCGGAGTCACCTAGTGCAG", "binding signal": "9120 fluorescence intensity (a.u.)"}, {"sequence": "GATCGTACATGTTCACATAAACACCCACGACACTACCCTACGGAGTCACCTAGTGCAG", "binding signal": "18400 fluorescence intensity (a.u.)"}, {"sequence": "CATGTTTGTGAAGTGACGTATTACATATTGATCTATTTGACGGAGTCACCTAGTGCAG", "binding signal": "8700 fluorescence intensity (a.u.)"}, {"sequence": "TGGATATACATATGCCATGTCGATTTTGTGCCGAAGTGGACGGAGTCACCTAGTGCAG", "binding signal": "3330 fluorescence intensity (a.u.)"}, {"sequence": "CCATCACCTCGTCGTCCCCGTCACCGCGCCTCTCCCGCTGCGGAGTCACCTAGTGCAG", "binding signal": "3780 fluorescence intensity (a.u.)"}, {"sequence": "ACTCCCTCGACGGTTTTGGAGGGCGATTTTGCTGACGTGGCGGAGTCACCTAGTGCAG", "binding signal": "47600 fluorescence intensity (a.u.)"}, {"sequence": "TATGCCAAAGAGAAGCCTCGTCAGCCATCCCTTTGGCCACCGGAGTCACCTAGTGCAG", "binding signal": "7800 fluorescence intensity (a.u.)"}, {"sequence": "AACTTTTAATGATGTTCAACATGGGAAAATATGTGGTGGACGGAGTCACCTAGTGCAG", "binding signal": "8320 fluorescence intensity (a.u.)"}, {"sequence": "TCAGCTCAGCAAATTAGGATGTTTCATTAGTTAGAACAAACGGAGTCACCTAGTGCAG", "binding signal": "51600 fluorescence intensity (a.u.)"}, {"sequence": "CTGACGAATATACAGGAGGGAACCGAATGGCGCGCAATTGCGGAGTCACCTAGTGCAG", "binding signal": "21700 fluorescence intensity (a.u.)"}, {"sequence": "CAGTGACTCCTCTCCTACGTAGGCGCCACGTCAGCAAAACCGGAGTCACCTAGTGCAG", "binding signal": "20900 fluorescence intensity (a.u.)"}, {"sequence": "TTTCTGTGACGGCCCGCGTAGCTTCGGAGGAAGCGACCACCGGAGTCACCTAGTGCAG", "binding signal": "47700 fluorescence intensity (a.u.)"}, {"sequence": "AACCGAATCCAATCGAGCTCAGGACGAGGCGGAGGAGGAGCGGAGTCACCTAGTGCAG", "binding signal": "42900 fluorescence intensity (a.u.)"}, {"sequence": "ATTGGGGAGAGGAGCTGGGCGAGGCGGGGCTTGGGCTCGGCGGAGTCACCTAGTGCAG", "binding signal": "3390 fluorescence intensity (a.u.)"}, {"sequence": "TCAGAATGCGTGTGATGTAAAAGTTCGAGAAGACTTTGTTCGGAGTCACCTAGTGCAG", "binding signal": "3210 fluorescence intensity (a.u.)"}, {"sequence": "GAGTCCGGCGTGATGCCGTGATGACGCCGCAACGCGGCATCGGAGTCACCTAGTGCAG", "binding signal": "9060 fluorescence intensity (a.u.)"}, {"sequence": "CGGATCGAATTGCCACGTAAGCGGCACGTCAGTGCCATGTCGGAGTCACCTAGTGCAG", "binding signal": "20000 fluorescence intensity (a.u.)"}, {"sequence": "TGAAATGCTATGTTGGTCCAGACTTCCGCTACGAAGGAGACGGAGTCACCTAGTGCAG", "binding signal": "65100 fluorescence intensity (a.u.)"}, {"sequence": "CATCCGTCGCTTCGCTTTCGTTCGAACGCGTTGGACCCAGCGGAGTCACCTAGTGCAG", "binding signal": "3160 fluorescence intensity (a.u.)"}, {"sequence": "GCCCACATCCATCCCGTCACCCGCCCACTCGCCGTCGCACCGGAGTCACCTAGTGCAG", "binding signal": "3490 fluorescence intensity (a.u.)"}, {"sequence": "ATTCACTTTCTTGATTACGTAGAAGCTTCAGTGTCTATTCCGGAGTCACCTAGTGCAG", "binding signal": "3810 fluorescence intensity (a.u.)"}, {"sequence": "GTACATCAAACATTATCAATATCGGACACATAATCCATTGCGGAGTCACCTAGTGCAG", "binding signal": "3850 fluorescence intensity (a.u.)"}, {"sequence": "GTTTTATTGTTGAATTTTATATATTGTCACGTCCCCTTTTCGGAGTCACCTAGTGCAG", "binding signal": "4350 fluorescence intensity (a.u.)"}, {"sequence": "CACCTATCCATCCATCCATGTGTGGTGTCGTGTCAGCGTTCGGAGTCACCTAGTGCAG", "binding signal": "6950 fluorescence intensity (a.u.)"}, {"sequence": "GAGGGGCGCGGGCGCCGAGCTCCATCTGGCGAGCAGGGTACGGAGTCACCTAGTGCAG", "binding signal": "42200 fluorescence intensity (a.u.)"}, {"sequence": "CGTACGGCACCGAGTTATCGCCGCCAGGTCAGTTGGTTTACGGAGTCACCTAGTGCAG", "binding signal": "3690 fluorescence intensity (a.u.)"}, {"sequence": "TGCCAAATGTTGAAACACTTACAGTAGCATCTAATGAAGTCGGAGTCACCTAGTGCAG", "binding signal": "16000 fluorescence intensity (a.u.)"}, {"sequence": "CAGCAGCAGCAGCAGCCGCCGCCTCCGTCCGTCCGTCCGTCGGAGTCACCTAGTGCAG", "binding signal": "3230 fluorescence intensity (a.u.)"}, {"sequence": "GGGCAGCGTGTACAAGCCGGACAACGTGTCGCCGCCGGAGCGGAGTCACCTAGTGCAG", "binding signal": "3340 fluorescence intensity (a.u.)"}, {"sequence": "TCCGCGGCCCCGCTGGCCCACACGCATGCGTCCAAACAGCCGGAGTCACCTAGTGCAG", "binding signal": "3940 fluorescence intensity (a.u.)"}, {"sequence": "CGAAGTCGTGCTGCGCTCCGACTCAGCTGCATCGTCACTCCGGAGTCACCTAGTGCAG", "binding signal": "5960 fluorescence intensity (a.u.)"}, {"sequence": "AGTGAAGTCACAAGGAAGTGACGAGGATGAGGACGAGGAGCGGAGTCACCTAGTGCAG", "binding signal": "28700 fluorescence intensity (a.u.)"}, {"sequence": "CGCGCGAGTGCTAGGAAGCTGAGTCACGCCCGCCCTCCTCCGGAGTCACCTAGTGCAG", "binding signal": "10700 fluorescence intensity (a.u.)"}, {"sequence": "TACGTGTGTTGATTTCCGTGACATATGCATAAATTTCTTTCGGAGTCACCTAGTGCAG", "binding signal": "3530 fluorescence intensity (a.u.)"}, {"sequence": "TTGCTGCAGTTCTCGTATGCTTCCTAGTACTATCTGCGTTCGGAGTCACCTAGTGCAG", "binding signal": "3230 fluorescence intensity (a.u.)"}, {"sequence": "TGCATAAGGATAATCCGGTCGTCAGCAAACAATGCATTCACGGAGTCACCTAGTGCAG", "binding signal": "3450 fluorescence intensity (a.u.)"}]}]}
